Results as given in PubChem BioAssay.

Test: small-molecule microarray binders of probe aEGFR, primary screen, biochemical, biotinylated probe, 635/667 nm fluorescence (AID 1097);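 note: probe is a biotinylated anti-EGFR antibody binding compounds printed on slides; score combines fluorescence near 667 nm and signal to noise of each spot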
Conditions: higher = more signal
`COCCOC(=O)N1C(=O)[C@@]2(c3cc(C#CCNC(N)=O)ccc31)[C@H](C(=O)NC[C@H](O)c1ccccc1)[C@H]1C(=O)O[C@H](c3ccccc3)[C@H](c3ccccc3)N1[C@@H]2c1ccc(OCCO)cc1` showed a composite z-score of -0.0828. Molecule `COC(=O)[C@@]1(Cc2ccc(F)cc2)[C@H]2c3cc(C(=O)N(C)C)n(CCn4cc([N+](=O)[O-])nc4C)c3C[C@H]2CN1C(=O)c1ccccc1` has a composite z-score of -0.0039. With `CN(C)CCCCNC(=O)[C@H]1C[C@H]2C(=O)N[C@@H](Cc3ccccc3)C(=O)N2[C@H]1c1cccc(OCCO)c1` the composite z-score was -0.0512. For `CCCCN1CC=CC23O[C@@H]4/C=C\CCC(C)OC(=O)C4[C@H]2C(=O)N(C(C)CO)[C@@H]3C1=O` (stereo not given in full), the composite z-score was -0.401. `CCCCC(=C=CC[C@@H](O)c1cccc(OCCO)c1)CCO` showed a composite z-score of -0.152. Work on `CN1C=C(C(=O)OCCS(C)(=O)=O)C(C(=O)OCCS(C)(=O)=O)=CC(CCCO)=CC1c1ccc(CN2CCCC2)cc1` (stereo not given) yielded a composite z-score of 0.273. `C#CCN(C/C=C/c1ccccc1)[C@H](CO[Si](C)(C)C(C)(C)C)c1ccccc1` showed a composite z-score of -0.21. `O=C1O[C@H](c2ccccc2)[C@H](c2ccccc2)N2[C@H]1[C@@H](C(=O)N1CCN(c3ncccn3)CC1)[C@]1(C(=O)Nc3ccccc31)[C@H]2c1ccc(O)cc1` showed a composite z-score of -0.0936. With `[N-]=[N+]=NCc1ccccc1[C@@H]1OC(c2ccc(OCCCO)cc2)=N[C@]1(Cc1ccccc1)C(=O)NCc1ccccc1` the composite z-score was -0.117. `C=CCOC(=O)[C@H]1[C@@H]2C(=O)O[C@@H](c3ccccc3)[C@@H](c3ccccc3)N2[C@@H](c2ccc(OCCOC(=O)[C@@H]3C[C@@H]4C(=O)N[C@@H](CC(C)C)C(=O)N4[C@@H]3c3ccc(O)cc3)cc2)[C@]12C(=O)Nc1ccc(I)cc12` showed a composite z-score of 0.006.
